Results: PubChem BioAssay
A number with no mark means an inactive call. Active and inactive are the calls of the source. Unless noted, no stated cut-off is given here; in the data, active means inhibition above about 36%; inactive means the rest.

Experiments:
[1] = target: Nuclear receptor coactivator 3 (Homo sapiens) (UniProt Q9Y6Q9); assay: SRC3 coactivator transcriptional activity inhibitors, confirmation, cell-based, luminescence, quadruplicate (AID 588792;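 active means mean inhibition over 43.08%, the solvent-only control mean plus 3 SD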;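 further: 0% = DMSO treated cells and 100% = gossypol at 36 µM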); details: HEK293 GAL4-SRC3 luciferase reporter, at 3.6 µM, hits give high values
Sequence of Nuclear receptor coactivator 3 (Homo sapiens) (Q9Y6Q9 whole entry, looked up, the tested form may be a part): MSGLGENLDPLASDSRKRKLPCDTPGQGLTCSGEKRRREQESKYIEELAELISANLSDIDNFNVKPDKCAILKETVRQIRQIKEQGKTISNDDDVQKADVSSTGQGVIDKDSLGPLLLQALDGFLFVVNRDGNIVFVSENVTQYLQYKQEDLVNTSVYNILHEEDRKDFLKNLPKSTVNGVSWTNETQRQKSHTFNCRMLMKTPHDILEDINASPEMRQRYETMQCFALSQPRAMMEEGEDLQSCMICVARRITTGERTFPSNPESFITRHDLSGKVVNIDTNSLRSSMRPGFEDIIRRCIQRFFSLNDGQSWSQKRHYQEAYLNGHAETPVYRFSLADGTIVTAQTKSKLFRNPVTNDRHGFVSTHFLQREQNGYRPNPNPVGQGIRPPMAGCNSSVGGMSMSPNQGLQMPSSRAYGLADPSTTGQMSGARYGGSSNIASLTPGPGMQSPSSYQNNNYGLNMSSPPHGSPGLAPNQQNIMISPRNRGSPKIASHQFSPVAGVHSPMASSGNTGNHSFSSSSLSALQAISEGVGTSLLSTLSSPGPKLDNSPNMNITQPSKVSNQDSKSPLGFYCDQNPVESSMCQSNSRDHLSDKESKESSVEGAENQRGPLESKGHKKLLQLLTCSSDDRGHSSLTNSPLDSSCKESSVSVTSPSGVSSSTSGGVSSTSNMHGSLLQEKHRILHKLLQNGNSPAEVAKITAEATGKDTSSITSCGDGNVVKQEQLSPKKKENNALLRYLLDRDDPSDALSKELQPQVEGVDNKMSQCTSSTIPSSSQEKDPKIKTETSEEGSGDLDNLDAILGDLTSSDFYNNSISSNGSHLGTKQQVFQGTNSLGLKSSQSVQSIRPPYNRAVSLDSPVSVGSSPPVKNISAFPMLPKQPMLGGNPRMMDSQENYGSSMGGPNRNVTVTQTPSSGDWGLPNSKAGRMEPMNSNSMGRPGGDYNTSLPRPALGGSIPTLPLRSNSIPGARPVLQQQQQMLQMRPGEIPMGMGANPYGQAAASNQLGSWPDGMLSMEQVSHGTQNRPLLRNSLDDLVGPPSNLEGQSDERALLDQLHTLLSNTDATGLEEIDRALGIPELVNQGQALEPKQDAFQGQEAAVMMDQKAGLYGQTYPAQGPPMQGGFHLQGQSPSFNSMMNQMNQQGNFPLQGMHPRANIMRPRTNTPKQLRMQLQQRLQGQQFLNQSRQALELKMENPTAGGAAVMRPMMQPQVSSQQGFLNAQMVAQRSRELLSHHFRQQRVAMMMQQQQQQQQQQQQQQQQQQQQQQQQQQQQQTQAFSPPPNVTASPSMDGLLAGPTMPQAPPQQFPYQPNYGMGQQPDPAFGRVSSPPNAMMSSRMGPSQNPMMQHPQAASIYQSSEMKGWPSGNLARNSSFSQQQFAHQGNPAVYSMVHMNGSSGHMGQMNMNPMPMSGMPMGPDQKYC

[2] = system: transactivating tegument protein VP16 (Human herpesvirus 1), Gal4-VP16 luciferase reporter; assay: VP16 transactivation inhibitors, counter-screen for SRC3 inhibitor project, cell-based, luminescence, high throughput (AID 588794; in the data active means inhibition above about 30%); details: mammalian cells, VP16-driven luciferase reporter luminescence; at 3.6 µM; hits give high values
[3] = target: Nuclear receptor coactivator 1 (Homo sapiens) (UniProt Q15788); assay: SRC1 coactivator transcriptional activity inhibitors, confirmation, cell-based, luminescence, quadruplicate (AID 588820;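 active means mean inhibition above 46.68%, the untreated control wells mean plus 3 SD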;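 further: 0% = DMSO wells and 100% = gossypol 36 µM treated wells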); details: HEK293 GAL4-SRC1 luciferase reporter, at 3.6 µM, hits give high values
Sequence of Nuclear receptor coactivator 1 (Homo sapiens) (Q15788 whole entry, looked up, the tested form may be a part): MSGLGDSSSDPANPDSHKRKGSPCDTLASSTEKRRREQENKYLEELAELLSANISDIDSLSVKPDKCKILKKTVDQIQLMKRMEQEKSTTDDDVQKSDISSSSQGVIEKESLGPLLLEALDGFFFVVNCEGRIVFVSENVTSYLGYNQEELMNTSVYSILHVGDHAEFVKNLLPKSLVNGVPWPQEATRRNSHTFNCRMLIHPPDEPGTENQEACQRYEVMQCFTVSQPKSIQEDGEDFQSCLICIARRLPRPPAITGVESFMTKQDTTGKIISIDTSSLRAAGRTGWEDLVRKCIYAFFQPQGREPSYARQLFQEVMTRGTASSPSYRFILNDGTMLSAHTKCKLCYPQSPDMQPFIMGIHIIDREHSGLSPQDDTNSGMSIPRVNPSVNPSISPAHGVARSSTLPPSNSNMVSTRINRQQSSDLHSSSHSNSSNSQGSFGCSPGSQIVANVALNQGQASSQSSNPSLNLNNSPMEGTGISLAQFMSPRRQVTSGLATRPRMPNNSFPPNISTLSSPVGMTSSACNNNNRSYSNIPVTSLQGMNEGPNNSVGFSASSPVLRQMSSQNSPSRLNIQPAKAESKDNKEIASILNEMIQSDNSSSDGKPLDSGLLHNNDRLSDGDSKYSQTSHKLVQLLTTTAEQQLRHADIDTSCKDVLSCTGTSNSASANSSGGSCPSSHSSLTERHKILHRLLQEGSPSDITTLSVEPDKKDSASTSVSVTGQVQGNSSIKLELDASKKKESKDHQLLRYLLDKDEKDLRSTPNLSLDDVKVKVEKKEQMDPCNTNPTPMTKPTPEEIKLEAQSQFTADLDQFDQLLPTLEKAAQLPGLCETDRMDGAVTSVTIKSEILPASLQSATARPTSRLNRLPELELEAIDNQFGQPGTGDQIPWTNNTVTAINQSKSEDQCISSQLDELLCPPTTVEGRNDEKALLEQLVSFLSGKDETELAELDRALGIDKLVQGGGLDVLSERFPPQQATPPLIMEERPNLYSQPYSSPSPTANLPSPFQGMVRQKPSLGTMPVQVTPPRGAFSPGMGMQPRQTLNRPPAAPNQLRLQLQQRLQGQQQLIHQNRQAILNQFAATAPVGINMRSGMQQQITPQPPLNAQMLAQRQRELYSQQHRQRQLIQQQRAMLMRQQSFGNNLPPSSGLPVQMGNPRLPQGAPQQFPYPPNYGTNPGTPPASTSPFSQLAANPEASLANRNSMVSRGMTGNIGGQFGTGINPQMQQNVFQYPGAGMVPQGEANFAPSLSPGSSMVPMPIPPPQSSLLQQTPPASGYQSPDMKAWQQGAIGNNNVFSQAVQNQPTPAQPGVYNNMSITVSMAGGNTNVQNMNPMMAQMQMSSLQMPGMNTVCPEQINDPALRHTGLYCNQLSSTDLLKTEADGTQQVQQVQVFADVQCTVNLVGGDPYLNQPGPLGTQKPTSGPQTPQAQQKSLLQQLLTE

[4] = VP16 transactivation inhibitors, counter-screen for SRC1 inhibitor project, cell-based, luminescence, high throughput (AID 588824; in the data active means inhibition above about 25%); details: cell-based VP16 transactivation luciferase luminescence; at 3.6 µM; hits give high values
[5] = system: transactivating tegument protein VP16 (Human herpesvirus 1); assay: VP16 transactivation reporter inhibitors, counter-screen for SRC2 inhibitor project, cell-based, luminescence, single concentration (AID 652007); details: cell-based VP16 transactivation luciferase reporter, at 8.9 µM, hits give high values
[6] = target: Nuclear receptor coactivator 2 (Homo sapiens) (UniProt Q15596); assay: SRC2 coactivator transcriptional activity inhibitors, confirmation, cell-based, luminescence, HEK293, triplicate (AID 652008;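 active means mean inhibition above 46.5%, the solvent-only control mean plus 3 SD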;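 further: 0% = DMSO-treated cells and 100% = Gossypol at 36 µM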); details: HEK293 GAL4-SRC2 luciferase reporter, at 8.9 µM, hits give high values
Sequence of Nuclear receptor coactivator 2 (Homo sapiens) (Q15596 whole entry, looked up, the tested form may be a part): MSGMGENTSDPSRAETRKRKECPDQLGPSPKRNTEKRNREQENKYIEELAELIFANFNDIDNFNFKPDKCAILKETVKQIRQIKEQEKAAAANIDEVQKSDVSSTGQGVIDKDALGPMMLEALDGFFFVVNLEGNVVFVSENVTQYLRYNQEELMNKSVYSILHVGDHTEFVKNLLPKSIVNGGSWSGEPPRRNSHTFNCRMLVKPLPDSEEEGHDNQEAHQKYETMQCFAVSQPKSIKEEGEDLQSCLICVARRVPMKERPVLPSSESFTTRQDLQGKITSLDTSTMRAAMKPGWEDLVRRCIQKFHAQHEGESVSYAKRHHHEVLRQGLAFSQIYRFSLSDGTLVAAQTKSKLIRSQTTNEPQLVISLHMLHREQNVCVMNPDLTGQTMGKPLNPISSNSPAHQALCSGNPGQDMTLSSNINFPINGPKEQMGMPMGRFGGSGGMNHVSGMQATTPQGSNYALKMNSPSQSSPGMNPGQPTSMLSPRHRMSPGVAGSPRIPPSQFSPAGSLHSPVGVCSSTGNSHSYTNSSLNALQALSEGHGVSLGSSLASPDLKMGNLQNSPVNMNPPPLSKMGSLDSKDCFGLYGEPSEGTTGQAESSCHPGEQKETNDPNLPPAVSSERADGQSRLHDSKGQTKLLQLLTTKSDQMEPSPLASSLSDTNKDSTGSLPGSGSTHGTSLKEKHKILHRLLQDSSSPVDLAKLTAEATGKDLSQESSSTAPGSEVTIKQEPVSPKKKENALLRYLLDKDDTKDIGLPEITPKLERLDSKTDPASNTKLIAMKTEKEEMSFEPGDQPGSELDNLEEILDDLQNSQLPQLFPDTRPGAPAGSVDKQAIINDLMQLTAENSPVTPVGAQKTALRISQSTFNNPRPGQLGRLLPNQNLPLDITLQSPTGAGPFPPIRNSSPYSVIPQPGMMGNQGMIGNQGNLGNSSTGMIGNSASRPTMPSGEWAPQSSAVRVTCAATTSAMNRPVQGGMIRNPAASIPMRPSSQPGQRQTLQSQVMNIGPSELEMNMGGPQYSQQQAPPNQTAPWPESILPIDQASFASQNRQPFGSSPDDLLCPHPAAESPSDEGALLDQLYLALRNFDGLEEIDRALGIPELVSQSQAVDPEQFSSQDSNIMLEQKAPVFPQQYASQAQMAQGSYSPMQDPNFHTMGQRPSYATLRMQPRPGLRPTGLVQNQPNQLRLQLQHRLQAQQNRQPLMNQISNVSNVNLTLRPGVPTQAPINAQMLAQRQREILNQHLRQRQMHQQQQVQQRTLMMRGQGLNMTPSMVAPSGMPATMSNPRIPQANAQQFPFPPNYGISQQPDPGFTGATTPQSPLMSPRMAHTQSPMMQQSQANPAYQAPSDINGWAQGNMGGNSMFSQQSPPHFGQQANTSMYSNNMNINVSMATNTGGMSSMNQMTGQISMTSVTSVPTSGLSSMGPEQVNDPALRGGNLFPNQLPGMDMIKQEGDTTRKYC

Structure (SMILES)	inhibition [1]	inhibition [2]	inhibition [3]	inhibition [4]	inhibition [5]	inhibition [6]
CC1CCc2nc(NC(=O)C3COc4ccccc4O3)sc2C1 (configuration not stated)	9.01%	-11.5%	-134%	-51.9%	-16.9%	36.4%
CCOc1cc(CNc2ccc3c(c2)OCCO3)cc(Br)c1OCC	25.4%	20.9%	-11.6%	20.8%	-27.7%	-1.58%
Cc1cc(/C=N/Nc2ncnc(N)c2[N+](=O)[O-])c(C)n1-c1ccccc1	26%	12.4%	-28.1%	-10.1%	23.9%	61.2% (active)
CCn1c2ccccc2c2cnc(N=CN(C)C)c(C#N)c21	32%	19.6%	28.3%	21.4%	-28.4%	-0.33%
CCCCN1C=CC(=C2C(=O)c3ccccc3C2=O)C=C1	41.5%	23.1%	-41.3%	14.1%	51% (active)	73.1% (active)
CCCC(=O)NC(c1ccc(Cl)cc1Cl)c1ccc2cccnc2c1O (configuration not stated)	34.5%	28.6%	45.7%	48% (active)	0.83%	17.2%
CCc1ccc(-c2nc(CSCC(=O)NCc3ccco3)c(C)o2)cc1	33.8%	27.9%	33.9%	24.5%	41.4% (active)	70.5% (active)
